# PubChem BioAssay (NCATS)
# Records with an inconclusive call do not appear. Entries that show only a call come without a potency. A number with no mark means an inactive call. Active and inactive are the calls of the source. Calls come from the whole dose curve; as a rule, active = well fitted inhibition curve with a large enough effect; inconclusive = small, poorly fitted or top-dose-only effect; inactive = no such curve, though single readings can be large or run the other way.
# Assay: Primary qHTS for small molecule stabilizers of the endoplasmic reticulum resident proteome: Secreted ER Calcium Modulated Protein (SERCaMP) assay (AID 1508630)
# Conditions: SH-SY5Y GLuc-SERCaMP (Gaussia luciferase released on ER calcium loss) secretion, thapsigargin, luminescence; series mostly up to 38.4 µM; activity change, negative = inhibition: at the top concentration
# Text: Assay Provider: Brandon K. Harvey Ph.D.
# National Institute on Drug Abuse, National Institutes of Health, Baltimore, MD
# Endoplasmic reticulum (ER) dysregulation is associated with human pathologies including neurodegenerative, cardiovascular, muscular, and diabetic conditions. Maintenance of ER calcium is critical for functions of the ER and its depletion can lead to loss of ER resident proteins, in a process termed exodosis. Therapeutic compounds capable of attenuating the redistribution of ER proteins under pathological conditions may slow or stop disease progression. To identify such compounds, we performed a quantitative high-throughput screen (qHTS) using the SERCaMP assay, which monitors secretion of ER resident proteins triggered by calcium depletion.
# SERCaMP was initially developed as a reporter of ER calcium homeostasis using a Gaussia luciferase with a modified signal peptide and carboxy-terminus (GLuc-SERCaMP), modifications that confer secretion of the reporter in response to ER calcium depletion (Henderson et al., 2014). The assay was used to screen 9,501 compounds, including a collection of drugs approved by the FDA (US), EMA (EU), NHI (Japan), and HC (Canada) regulatory agencies (Huang et al., 2011). Since the SERCaMP reporter reflects the exodosis phenomenon (Trychta et al., 2018a), compounds identified in the screen have the potential to prevent exodosis by different mechanisms such as stabilizing ER calcium or augmenting ERS retrieval.
# 1. Henderson, M.J., Wires, E.S., Trychta, K.A., Richie, C.T., and Harvey, B.K. (2014). SERCaMP: a carboxy-terminal protein modification that enables monitoring of ER calcium homeostasis. Mol Biol Cell 25, 2828-2839.
# 2. Huang, R., Southall, N., Wang, Y., Yasgar, A., Shinn, P., Jadhav, A., Nguyen, D.T., and Austin, C.P. (2011). The NCGC pharmaceutical collection: a comprehensive resource of clinically approved drugs enabling repurposing and chemical genomics. Sci Transl Med 3, 80ps16.
# 3. Trychta, K.A., Back, S., Henderson, M.J., and Harvey, B.K. (2018a). KDEL Receptors Are Differentially Regulated to Maintain the ER Proteome under Calcium Deficiency. Cell Rep 25, 1829-1840 e1826.
# SEQUENCE No. (1, 2, 3, etc.); […] (e.g., Cells, Incubation, Reagent, etc.); VALUE and DESCRIPTION.
# 1; Reagent; 5 uL; 1000 SH-SY5Y cells per wells
# 3; Compound; 23 nL; Control inhibitor / compound library
# 5; Reagent; 100 nM; Thapsigargin
# 7; Reagent; 1 uL; 0.5x coelenterazine
# 8; Detection; Luminescence; ViewLux imaging system
# NOTES (numbers refer to sequence above)
# 1; SH-SY5Y human neuroblastoma cells stably expressing GLuc-SERCaMP (SH-SY5Y-GLuc-ASARTDL) cells were seeded in 1,536 well white tissue culture treated plates (Corning, Cat# 7464) in DMEM-high glucose-sodium pyruvate (ThermoFisher Scientific, Cat #10569) supplemented with 10% bovine growth serum (Hyclone), 10 U/ml penicillin (Gibco), 10 ug/ml streptomycin (Gibco), and 20 mM HEPES.
# 2; Assay plates were incubated for 5 hour at 37C in a humidified incubator containing 5% CO2.
# 3; qHTS libraries (23 nl, final concentrations of 1.53 uM, 7.67 uM, 38.3 uM) or controls (neutral control: DMSO, positive control: dantrolene) were added using a Kalypsis pin-tool Robotic System equipped with 1536 pinheads.
# 4; Cells were then incubated for 16 hours at 37C, 5% CO2.
# 5; Thapsigargin was added at 100 nM to deplete ER calcium stores.
# 6; Cells were incubated for 4 hour (37 °C, 5% CO2)
# 7; Gaussia luciferase in the medium was measured by adding 1 ul of 0.5x coelenterazine (final concentration 0.07x) prepared in Gaussia Luciferase Glow Assay Buffer (Pierce), without addition of the Cell Lysis Buffer Reagent.
# 8; Luminescence was measured using a ViewLux […] CCD imaging system (Perkin Elmer) equipped with clear filters. […] The same controls were also used for the calculation of the Z' factor, a measure of assay quality control, as previously described (Zhang et al., 1999). […]
SMILES,Potency,"activity change, negative = inhibition"
c1ccc2c(c1)CCCC2C1=NCCN1 (stereo not given),inactive,–
C[C@H](CS)C(=O)N1CCC[C@H]1C(=O)O,inactive,–
CN(C)CCCN1c2ccccc2Sc2ccc(C(F)(F)F)cc21,–,-1.45%
CC(=O)OCC1=C(C(=O)O)N2C(=O)[C@@H](NC(=O)Cc3cccs3)[C@H]2SC1,–,-23%
COc1ccc2c(c1OC)C(=O)O[C@@H]2[C@H]1c2c(cc3c(c2OC)OCO3)CCN1C,inactive,–
Cc1cccc(C)c1NC(=O)C(C)N (stereo not given),–,-9.17%
CC[N+](C)(C)c1cccc(O)c1,–,-0.543%
C[N+](C)(C)CCCCCCCCCC[N+](C)(C)C,–,-18.7%
CCc1c(C)[nH]c2c1C(=O)C(CN1CCOCC1)CC2 (stereo not given),inactive,–
CCCN(CCC)CCc1cccc2c1CC(=O)N2,–,-11.5%
CCN(CC)CCNC(=O)c1cc(S(C)(=O)=O)ccc1OC,–,0.256%
NC(N)=NC(=O)Cc1c(Cl)cccc1Cl,inactive,–
O=C(O)CN(CCOCCOCCN(CC(=O)O)CC(=O)O)CC(=O)O,–,8.07%
Cc1ccc(Cl)c(Nc2ccccc2C(=O)O)c1Cl,inactive,–
CN(C)C(=O)Oc1ccc[n+](C)c1,–,-29.4%
Cc1ccc(=O)n(-c2ccccc2)c1,–,-18.4%
O=C(O)CCCCCCCC(=O)O,inactive,–
CCCCCN(CCCCC)C(=O)C(CCC(=O)O)NC(=O)c1ccc(Cl)c(Cl)c1 (stereo not given),inactive,–
CC(C)COCC(CN(Cc1ccccc1)c1ccccc1)N1CCCC1 (stereo not given),–,-18%
CCN1CCC[C@H]1CNC(=O)c1c(O)c(Cl)cc(Cl)c1OC,inactive,–

SMILES,Potency,"activity change, negative = inhibition"
CCn1ccnc1CC1COc2ccccc2O1 (stereo not given),inactive,–
C[C@]12CC[C@@H]3c4ccc(O)cc4C[C@@H](CCCCCCCCCS(=O)CCCC(F)(F)C(F)(F)F)[C@H]3[C@@H]1CC[C@@H]2O (stereo not given in full),–,-25.6%
C#CCN(C)CCCOc1ccc(Cl)cc1Cl,inactive,–
O=C1CC2(CCCC2)CC(=O)N1CCCCN1CCN(c2ncccn2)CC1,–,-15.5%
CCN1CCc2nc(N)oc2CC1,–,-26.3%
O=C1NCN(c2ccccc2)C12CCN(CCCC(c1ccc(F)cc1)c1ccc(F)cc1)CC2,–,-27.1%
N[C@@H](COP(=O)(O)O)C(=O)O,inactive,–
NC(=O)N1c2ccccc2C=Cc2ccccc21,inactive,–
C[C@]12CCC(=O)C=C1CC[C@@H]1[C@@H]2C(=O)C[C@@]2(C)[C@H]1CC[C@]2(O)C(=O)CO,inactive,–
CCOC(=O)C1=C(C)NC(C)=C(C(=O)OC)C1c1cccc(Cl)c1Cl (stereo not given),inactive,–
CCN(CC)CC(=O)Nc1c(C)cccc1C,inactive,–
Brc1c(NC2=NCCN2)ccc2nccnc12,inactive,–
CCOC(=O)c1cnc2c(cnn2CC)c1NN=C(C)C,inactive,–
CN1C(=O)CC[C@H]1c1cccnc1,inactive,–
CC(C(=O)O)c1ccc(CC2CCCC2=O)cc1 (stereo not given),inactive,–
CCCOc1ccccc1-c1nc2n[nH]nc2c(=O)[nH]1,–,-26.1%
NC(=O)c1cn(Cc2c(F)cccc2F)nn1,inactive,–
COCCOC(=O)C1=C(C)NC(C)=C(C(=O)OC(C)C)C1c1cccc([N+](=O)[O-])c1 (stereo not given),–,-4.35%
CCCNC(C)C(=O)Nc1ccccc1C (stereo not given),–,-24.3%
NC(Cc1ccc(Cl)cc1)C(=O)O (stereo not given),inactive,–
